Test results as given in PubChem BioAssay (Tox21).
Inconclusive results are not listed. Calls of active or inactive are those of the source. Unless noted, calls come from the whole dose curve; as a rule, active = well fitted curve in the direction sought with a large enough effect in the repeat runs; inconclusive = weak or mixed curves; inactive = no such curve, though single readings can be large; an effect the other way counts as inactive or inconclusive.

Columns and labels:
[1] = qHTS assay to identify small molecule antagonists of the estrogen related receptor (ERR) signaling pathway - cell viability counter screen (AID 1224818);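 note: series mostly up to about 46 µM; viability measured after 17.5 h of compound exposure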
Procedure, shortened: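 In the same ERR cell assay, compound-treated wells (17.5 h, 37 C) were multiplexed with a fluorogenic viability reagent, CellTiter-Fluor, read after 30 min to flag cytotoxic substances.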

[2] = qHTS assay to identify small molecule antagonists of the estrogen related receptor (ERR) signaling pathway (AID 1224819; note: nearly all actives have a fitted effect of over 50% in size; note: potency is the fitted concentration of half-maximal effect)
Procedure, shortened: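 qHTS in ERR cells, 2,000/well, 1536 format. Cpd (DMSO) added after 6 h settle, 18 h 37 C. One-Glo luminescence, 30 min RT.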

[3] = qHTS assay to identify small molecule agonists of the estrogen related receptor (ERR) signaling pathway (AID 1224820)
Procedure, shortened: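 Cells: ERR line from NTP, 2,000/well. Pre-incubation 6 h, 37 C/5% CO2. Compound (DMSO) pin transfer, 18 h 37 C. One-Glo, 30 min RT, luminescence.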

[4] = test system: estrogen-related receptor alpha (ERRalpha) with PGC-1alpha coactivator, human; assay: qHTS assay to identify small molecule antagonists of the estrogen related receptor signaling pathway with the pleiotropic PPARgamma coactivator (PGC) (AID 1224821; calls by dose curve; note: nearly all actives have a fitted effect of over 50% in size; note: potency is the fitted concentration of half-maximal effect)
Procedure, shortened: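 Luminescent read-out (One-Glo, 30 min at room temperature) following 18 h treatment of PGC/ERR cells at 37 C with compounds delivered in DMSO. Cells had settled 6 h at 37 C/5% CO2 before dosing.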

[5] = qHTS assay to identify small molecule antagonists of the estrogen related receptor signaling pathway with the pleiotropic PPARgamma coactivator (PGC) cell viability counter screen (AID 1224822; note: series mostly up to about 46 µM)
Procedure, shortened: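 Compounds in DMSO, with positive and negative controls, were applied to PGC/ERR cells (2,000/well) and left 17.5 h at 37 C before CellTiter-Fluor detection.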

[6] = qHTS assay to identify small molecule agonists of the estrogen related receptor signaling pathway with the pleiotropic PPARgamma coactivator (PGC) (AID 1224823)
Procedure, shortened: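 Steps: plate PGC/ERR cells at 2,000 cells/well; incubate 6 h, 37 C/5% CO2; pin-transfer compounds (DMSO); incubate 18 h, 37 C; add One-Glo; 30 min RT; read luminescence.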

[7] = qHTS assay for small molecule agonists of the p53 signaling pathway (AID 651631; calls by dose curve; note: nearly all actives have a fitted effect of over 15% in size)
Procedure, shortened: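 Read-out is beta-lactamase FRET fluorescence measured 2 h after substrate addition at room temperature, in HCT-116 cells with a p53 response element-driven reporter exposed to compounds for 16 h at 37 °C.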

[8] = qHTS assay for small molecules that induce genotoxicity in human embryonic kidney cells expressing luciferase-tagged ATAD5 (AID 651632); note: nearly all actives have a fitted effect of over 15% in size
Procedure, shortened: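 Reporter cells (HEK293T) express luciferase-tagged ATAD5, a protein that accumulates after DNA damage. Treat 16 hr at 37C/5% CO2, add Amplite, wait 30 min at RT, and read luminescence.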

[9] = qHTS assay for small molecule agonists of the p53 signaling pathway - cell viability (AID 651633; calls by dose curve;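 note: p53RE-bla HCT reporter cells with a stable beta-lactamase p53 reporter; series mostly up to about 83 µM; nearly all actives have a fitted effect of over 30% in size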)
Procedure, shortened: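 p53RE-bla cells were treated with compound for 16 hours at 37 C. Cytotoxicity was then measured as CellTiter-Glo luminescence after 30 min at room temperature.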

[10] = qHTS assay for small molecules that induce genotoxicity in human embryonic kidney cells expressing luciferase-tagged ATAD5 - cell viability (AID 651634; calls by dose curve; note: nearly all actives have a fitted effect of over 25% in size)
Procedure, shortened: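 Seeding of 2,000 HEK293T ATAD5-luciferase cells per well preceded pin-tool compound transfer. Plates sat 15.5 hr at 37C under 5% CO2, then fluorescence was read after 30 min with CellTiter-Fluor.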

[11] = qHTS assay for small molecule disruptors of the mitochondrial membrane potential - cell viability (AID 720634; calls by dose curve;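 note: human HepG2 liver cancer cells; series mostly up to about 83 µM; nearly all actives have a fitted effect of over 20% in size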)
Procedure, shortened: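 Measuring cytotoxicity alongside mitochondrial potential, the screen quantified ATP by luminescence in HepG2 cells after 1 hr compound incubation and a 30 min room-temperature CellTiter-Glo step.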

[12] = qHTS assay for small molecule disruptors of the mitochondrial membrane potential (AID 720635)
Procedure, shortened: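 HepG2 cells exposed to compound 1 hr at 37C, then Mito-MPS dye 30 min. Ratio read of aggregate (540/590 nm) versus monomer (490/535 nm) fluorescence.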

[13] = qHTS assay to test for compound auto fluorescence at 590 nm (red) in HepG2 cells (AID 720674)
Procedure, shortened: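 Fluorescence at 590 nm emission following 540 nm excitation was recorded from HepG2 wells one hour after compound transfer, with DMSO-only wells as vehicle and Rose Bengal sodium equivalency as the scale.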

[14] = qHTS assay to test for compound auto fluorescence at 535 nm (green) in HepG2 cells (AID 720675)
[15] = qHTS assay to test for compound auto fluorescence at 460 nm (blue) in HEK293 cells (AID 720678)
Procedure, shortened: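 Blue read-out at excitation 405 nm and emission 460 nm follows overnight compound exposure of HEK293 cells at 37C in 5% CO2. Activity is given as auto fluorescence equivalency to triamterene.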

[16] = qHTS assay to test for compound auto fluorescence at 590 nm (red) in HEK293 cells (AID 720679)
Procedure, shortened: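 Red channel, Ex/Em 540/590nm; signal expressed as equivalency to Rose Bengal sodium. HEK293, 2,000 cells/well, 10% dialyzed FBS; 23 nL compound pinned after 4-5 hr attachment; overnight 37C/5% CO2 before reading.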

[17] = qHTS assay to test for compound auto fluorescence at 535 nm (green) in HEK293 cells (AID 720680)
[18] = qHTS assay to test for compound auto fluorescence at 460 nm (blue) in HEK293 cell free culture (AID 720681)
Procedure, shortened: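 Compounds were added to cell-free DMEM with 10% FBS and fluorescence read directly. The blue channel used 405 nm excitation and 460 nm emission, with triamterene as the reference fluorophore.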

[19] = qHTS assay to test for compound auto fluorescence at 535 nm (green) in HEK293 cell free culture (AID 720682)
Procedure, shortened: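 Fluorescein serves as the green reference fluorophore; each compound's intrinsic emission at 535 nm (excitation 485 nm) is reported as an equivalent amount of that dye, measured in serum-containing DMEM without cells.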

[20] = qHTS assay to test for compound auto fluorescence at 590 nm (red) in HEK293 cell free culture (AID 720683)
Procedure, shortened: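 Cell-free wells of DMEM with 10% FBS received compound, and intrinsic fluorescence was read at excitation/emission 540/590 nm. Values expressed as equivalence to Rose Bengal sodium.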

[21] = qHTS assay to test for compound auto fluorescence at 590 nm (red) in HepG2 cell free culture (AID 720684)
Procedure, shortened: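 Compound was pinned into wells holding MEM with 10% FBS and no cells, and red fluorescence was read at Ex/Em 540/590 nm. Signal is expressed as auto fluorescence equivalency relative to Rose Bengal sodium.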

[22] = qHTS assay to test for compound auto fluorescence at 460 nm (blue) in HepG2 cell free culture (AID 720685)
Procedure, shortened: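 Compound (23 nL) or DMSO pinned into cell-free MEM with 10% FBS; blue fluorescence read at 405/460 nm excitation/emission, expressed as auto-fluorescence equivalency to triamterene.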

[23] = qHTS assay to test for compound auto fluorescence at 535 nm (green) in HepG2 cell free culture (AID 720686)
[24] = qHTS assay to test for compound auto fluorescence at 460 nm (blue) in HepG2 cells (AID 720687)
Procedure, shortened: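 HepG2 cells in MEM with 10% FBS, attached overnight at 37 C, were exposed to compound or DMSO for 1 hr at 37 C, 5% CO2. Blue fluorescence was read at 405/460 nm, with triamterene as reference fluorophore.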

[25] = qHTS assay to identify small molecule antagonists of the glucocorticoid receptor (GR) signaling pathway - cell viability counter screen (AID 720693); note: nearly all actives have a fitted effect of over 55% in size
[26] = qHTS assay for identifying genotoxic compounds that show differential cytotoxicity against isogenic chicken DT40 cell lines with known DNA damage response pathways - Rad54/Ku70 mutant cell line (AID 743015); note: nearly all actives have a fitted effect of over 60% in size
[27] = qHTS assay to identify small molecule antagonists of the androgen receptor (AR) signaling pathway - cell viability counter screen (AID 743033; note: nearly all actives have a fitted effect of over 45% in size)
[28] = qHTS assay to identify small molecule antagonists of the androgen receptor (AR) signaling pathway using the MDA cell line - cell viability counter screen (AID 743041; note: nearly all actives have a fitted effect of over 45% in size)
Procedure, shortened: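 MDA-kb2 AR-luc cells (MMTV-luciferase, AR/GR responsive) treated with compounds plus R1881 agonist for 16 h at 37C. CellTiter-Fluor added at 15.5 h; fluorescence read after 30 min in the same wells.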

[29] = qHTS assay to identify small molecule antagonists of the thyroid receptor (TR) signaling pathway - cell viability counter screen (AID 743064); note: nearly all actives have a fitted effect of over 50% in size
Procedure, shortened: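 Fluorescence from CellTiter-Fluor, added after 23.5 h exposure at 37 °C, reported viability of GH3.TRE-Luc cells co-treated with compound and 1 nM T3. Measured in the same wells as the luciferase TR readout.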

[30] = qHTS assay to identify small molecule antagonists of the thyroid receptor (TR) signaling pathway (AID 743065); note: series mostly up to about 70 µM; nearly all actives have a fitted effect of over 55% in size
Procedure, shortened: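 GH3.TRE-Luc rat pituitary cells (two TREs driving luciferase) were dosed with compound, then stimulated with 1 nM T3 (final) for 23.5 h at 37 C. ONE-Glo luminescence was the read-out, with CellTiter-Fluor fluorescence as the cytotoxicity counter-screen.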

[31] = test system: thyroid hormone receptor (rat, GH3 cells); assay: qHTS assay to identify small molecule agonists of the thyroid receptor (TR) signaling pathway (AID 743066; calls by dose curve)
[32] = target: Estrogen receptor (Homo sapiens) (UniProt P03372); assay: qHTS assay to identify small molecule antagonists of the estrogen receptor alpha (ER-alpha) signaling pathway (AID 743069; active = well fitted curve in the direction sought with a large enough effect in the signal ratio in the repeat runs, not every such curve was filed as active; the % refers to the signal ratio)
Estrogen receptor (Homo sapiens), sequence (P03372 whole entry, looked up): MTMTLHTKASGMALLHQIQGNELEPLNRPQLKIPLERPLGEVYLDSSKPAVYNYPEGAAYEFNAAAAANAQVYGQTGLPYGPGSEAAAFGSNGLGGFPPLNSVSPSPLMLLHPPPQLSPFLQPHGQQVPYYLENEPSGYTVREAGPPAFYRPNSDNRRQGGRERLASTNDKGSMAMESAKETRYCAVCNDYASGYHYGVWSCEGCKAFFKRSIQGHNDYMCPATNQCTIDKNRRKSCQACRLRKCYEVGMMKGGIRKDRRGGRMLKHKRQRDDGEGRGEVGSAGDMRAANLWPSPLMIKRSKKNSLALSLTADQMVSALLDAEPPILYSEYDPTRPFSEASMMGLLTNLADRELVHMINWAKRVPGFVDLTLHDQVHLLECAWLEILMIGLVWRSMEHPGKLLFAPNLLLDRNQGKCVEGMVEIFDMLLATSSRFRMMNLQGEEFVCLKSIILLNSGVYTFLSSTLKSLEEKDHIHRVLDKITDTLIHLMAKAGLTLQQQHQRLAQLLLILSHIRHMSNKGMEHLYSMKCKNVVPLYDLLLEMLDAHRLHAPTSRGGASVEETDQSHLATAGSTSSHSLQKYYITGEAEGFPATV
Procedure, shortened: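 HEK293 ER-alpha-UAS-bla GripTite cells, held overnight in 2% charcoal-stripped FBS, 5,000 cells/well, preincubated 4 h, then compound plus 17beta-estradiol for 18 h at 37C. Beta-lactamase read by LiveBLAzer B/G FRET substrate, 2 h at room temperature.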

[33] = target: Estrogen receptor (Homo sapiens) (UniProt P03372); assay: qHTS assay to identify small molecule agonists of the estrogen receptor alpha (ER-alpha) signaling pathway (AID 743075; calls by dose curve)
[34] = target: Estrogen receptor (Homo sapiens) (UniProt P03372); assay: qHTS assay to identify small molecule agonists of the estrogen receptor alpha (ER-alpha) signaling pathway using the BG1 cell line (AID 743079); note: nearly all actives have a fitted effect of over 20% in size
[35] = qHTS assay to identify small molecule antagonists of the estrogen receptor alpha (ER-alpha) signaling pathway using the BG1 cell line (AID 743080; calls by dose curve;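 note: BG1 cells stimulated with 17beta-estradiol alongside compound; series mostly up to about 70 µM; nearly all actives have a fitted effect of over 25% in size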)
Procedure, shortened: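 Luminescence from a 4×ERE-luciferase reporter in BG1-Luc-4E2 cells served as read-out. Cells, pre-cultured 5 days in stripped-serum phenol-red-free medium, were exposed to compound with 17beta-estradiol co-stimulation for 21.5 h at 37 C.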

[36] = qHTS assay to identify small molecule antagonists of the estrogen receptor alpha (ER-alpha) signaling pathway using the BG1 cell line - cell viability counter screen (AID 743081);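 note: compound given together with 17beta-estradiol as the ER stimulus; series mostly up to about 70 µM; nearly all actives have a fitted effect of over 45% in size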
[37] = target: Aromatase (Homo sapiens) (UniProt P11511); assay: qHTS assay to identify aromatase inhibitors (AID 743083); note: series mostly up to about 70 µM; nearly all actives have a fitted effect of over 55% in size
Aromatase (Homo sapiens), sequence (P11511 whole entry, looked up): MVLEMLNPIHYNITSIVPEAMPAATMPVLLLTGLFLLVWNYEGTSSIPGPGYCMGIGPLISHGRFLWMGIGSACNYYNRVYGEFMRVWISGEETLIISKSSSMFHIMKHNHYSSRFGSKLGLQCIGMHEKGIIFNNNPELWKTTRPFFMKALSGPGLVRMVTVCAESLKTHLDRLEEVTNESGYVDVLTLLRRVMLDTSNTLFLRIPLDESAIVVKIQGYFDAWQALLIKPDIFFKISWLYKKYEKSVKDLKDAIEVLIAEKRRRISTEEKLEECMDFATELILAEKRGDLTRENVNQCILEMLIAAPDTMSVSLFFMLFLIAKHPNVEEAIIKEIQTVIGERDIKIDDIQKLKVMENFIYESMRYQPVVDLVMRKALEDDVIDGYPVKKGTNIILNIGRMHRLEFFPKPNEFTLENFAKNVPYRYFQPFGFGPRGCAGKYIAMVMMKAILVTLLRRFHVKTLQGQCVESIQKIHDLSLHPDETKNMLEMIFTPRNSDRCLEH

[38] = qHTS assay to identify aromatase inhibitors - cell viability counter screen (AID 743084);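 note: cells stimulated with testosterone during compound exposure; nearly all actives have a fitted effect of over 55% in size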
[39] = target: Aryl hydrocarbon receptor (Homo sapiens) (UniProt P35869); assay: qHTS assay to identify small molecule that activate the aryl hydrocarbon receptor (AhR) signaling pathway (AID 743085);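 note: HG2L7.5c1 human HepG2 liver cells with stably integrated DRE-driven firefly reporter; series mostly up to about 70 µM; nearly all actives have a fitted effect of over 15% in size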
Aryl hydrocarbon receptor (Homo sapiens), sequence (P35869 whole entry, looked up): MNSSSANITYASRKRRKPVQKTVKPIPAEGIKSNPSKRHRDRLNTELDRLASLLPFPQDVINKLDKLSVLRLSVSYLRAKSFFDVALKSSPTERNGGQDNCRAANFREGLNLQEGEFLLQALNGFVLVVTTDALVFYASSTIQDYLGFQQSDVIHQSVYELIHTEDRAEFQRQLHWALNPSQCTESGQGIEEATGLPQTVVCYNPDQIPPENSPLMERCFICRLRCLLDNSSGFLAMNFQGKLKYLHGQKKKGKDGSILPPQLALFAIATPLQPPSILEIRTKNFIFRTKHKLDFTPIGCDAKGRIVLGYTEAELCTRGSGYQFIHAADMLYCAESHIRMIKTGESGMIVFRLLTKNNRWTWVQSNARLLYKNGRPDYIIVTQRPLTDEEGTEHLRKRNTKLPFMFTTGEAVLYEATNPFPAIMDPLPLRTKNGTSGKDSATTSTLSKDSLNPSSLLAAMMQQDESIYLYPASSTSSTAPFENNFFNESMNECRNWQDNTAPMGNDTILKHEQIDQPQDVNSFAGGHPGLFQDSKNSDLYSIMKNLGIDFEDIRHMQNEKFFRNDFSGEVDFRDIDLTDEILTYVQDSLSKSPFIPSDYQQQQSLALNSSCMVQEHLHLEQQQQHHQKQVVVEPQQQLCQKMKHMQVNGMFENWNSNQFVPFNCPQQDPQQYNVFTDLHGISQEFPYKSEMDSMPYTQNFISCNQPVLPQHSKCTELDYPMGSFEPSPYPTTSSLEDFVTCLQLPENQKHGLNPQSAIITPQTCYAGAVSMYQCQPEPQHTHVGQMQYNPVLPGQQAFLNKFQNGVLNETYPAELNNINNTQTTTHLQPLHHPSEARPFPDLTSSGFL
Procedure, shortened: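 Cell line HG2L7.5c1 (human hepatoma, 20× DRE-luc). Plated, 5 h 37C, compound/DMSO added, 24 h 37C. CellTiter-Fluor 30 min 37C → fluorescence; then ONE-Glo 30 min RT → luminescence.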

[40] = qHTS assay to identify small molecule that activate the aryl hydrocarbon receptor (AhR) signaling pathway - cell viability counter screen (AID 743086);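 note: HepG2 liver cells carrying the AhR DRE luciferase reporter; series mostly up to about 70 µM; nearly all actives have a fitted effect of over 45% in size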
Procedure, shortened: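 HepG2-AhR-luc (HG2L7.5c1) cells, 4000/well, treated 24 h at 37 C with compound; viability measured as CellTiter-Fluor fluorescence after 30 min in the same wells as the luciferase read.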

[41] = target: Peroxisome proliferator-activated receptor gamma (Homo sapiens) (UniProt P37231); assay: qHTS assay to identify small molecule agonists of the peroxisome proliferator-activated receptor gamma (PPARg) signaling pathway (AID 743094; active = well fitted activation curve with a large enough effect in the signal ratio in the repeat runs, not every such curve was filed as active; the % refers to the signal ratio)
Peroxisome proliferator-activated receptor gamma (Homo sapiens), sequence (P37231 whole entry, looked up): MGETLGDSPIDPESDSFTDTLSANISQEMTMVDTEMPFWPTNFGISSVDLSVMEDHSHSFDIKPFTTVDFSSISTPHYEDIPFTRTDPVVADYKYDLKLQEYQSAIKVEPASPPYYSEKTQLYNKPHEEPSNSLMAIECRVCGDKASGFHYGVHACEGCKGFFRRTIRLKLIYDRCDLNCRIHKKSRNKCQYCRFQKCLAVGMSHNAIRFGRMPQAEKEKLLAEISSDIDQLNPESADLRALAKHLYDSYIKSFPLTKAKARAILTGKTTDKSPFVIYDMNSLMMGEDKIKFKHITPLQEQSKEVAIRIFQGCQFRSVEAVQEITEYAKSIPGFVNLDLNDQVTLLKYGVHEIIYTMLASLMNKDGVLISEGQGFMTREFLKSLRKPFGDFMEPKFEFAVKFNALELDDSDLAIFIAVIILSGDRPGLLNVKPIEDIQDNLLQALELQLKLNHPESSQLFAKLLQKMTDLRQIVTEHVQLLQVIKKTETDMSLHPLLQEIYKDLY
Procedure, shortened: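 Following 5 h plating at 37C, PPARg-bla HEK293H cells receive compound or DMSO for 17 h; fluorescence intensity is recorded after LiveBLAzer B/G loading for 1 h at room temperature.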

[42] = qHTS assay to identify small molecule phospholipidosis (PLD) inducers (AID 1259344; active = well fitted curve in the direction sought with a large enough effect; an effect the other way counts as inactive or inconclusive)
Procedure, shortened: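 HepG2 cells, 900/well, treated with compound plus LipidTOX Red for 24 h at 37 C; amiodarone positive and DMSO negative controls. Fixed with paraformaldehyde/Hoechst, then high-content imaging scored LipidTOX pit count and integrated intensity per well and per cell.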

Measured: Potency

CCCN(CCC)[C@@H]1CCc2ccc(O)cc2C1
inactive: [1] | [2] | [3] | [4] | [5] | [6]

Oc1ccc2c3c1O[C@H]1c4[nH]c5ccccc5c4C[C@@]4(O)C(C2)N(CC2CC2)CCC314 (stereo partly drawn)
inactive: [1] | [2] | [3] | [4] | [5] | [6]

O=P(O)(O)C(Cl)(Cl)P(=O)(O)O
inactive: all assays above

CCCN1CCc2cc(O)cc3c2[C@H]1Cc1ccc(O)c(O)c1-3
inactive: [1] | [2] | [3] | [4] | [6]

CC(=O)NCCc1c[nH]c2ccccc12
inactive: [1] | [2] | [3] | [4] | [5] | [6]

C[C@@H]1O[C@@H](O[C@H]2C[C@@H](O)[C@]3(CO)[C@@H]4C(CC[C@]3(O)C2)[C@@]2(O)CC[C@H]([C@@H]3COC(=O)C3)[C@@]2(C)C[C@H]4O)[C@H](O)[C@H](O)[C@H]1O (stereo partly drawn)
inactive: [1] | [3] | [6]
active: [2] 1190 nM | [4] 3480 nM

CC(N)Cc1c[nH]c2ccc(O)cc12 (stereo not drawn)
inactive: [1] | [2] | [3] | [5]

C[N+](C)(C)CC#CCOC(=O)Nc1cccc(Cl)c1
inactive: [1] | [2] | [3] | [4] | [5] | [6]

NC(N)=Nc1ccc2[nH]c3c(c2c1)C[C@@]1(O)[C@H]2Cc4ccc(O)c5c4[C@@]1(CCN2CC1CC1)[C@H]3O5
inactive: [1] | [2] | [3] | [4] | [6]

COC(=O)N1CCN(C(=O)Cc2ccc(Cl)c(Cl)c2)C(CN2CCCC2)C1 (stereo not drawn)
inactive: [1] | [2] | [3] | [4] | [5] | [6]

CCCN1CCO[C@@H]2c3cc(O)ccc3OC[C@H]21
inactive: [1] | [2] | [3] | [4] | [5] | [6]

O=[N+]([O-])c1ccc2nc(N3CCNCC3)ccc2c1
inactive: [1] | [2] | [3] | [4] | [5] | [6]
